The text below walks through data of PubChem BioAssay (Tox21).

The target in test [1] is Thyrotropin receptor (Homo sapiens) (UniProt P16473). Nature of the test: qHTS assay to identify small molecule antagonists of the thyroid stimulating hormone receptor (TSHR) signaling pathway (AID 1259385; calls by dose curve; further: nearly all actives have a fitted effect of over 20% in size; further: potency means the concentration at half of the fitted maximal effect). Summed up: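 Antagonist mode: compound-treated TSHR-expressing HEK293 cells were stimulated with 1.5 ng/mL TSH (final) in presence of Ro20-1724 for 30 min at RT. HTRF cAMP detection after 1 h; each compound tested at 15 concentrations, triplicate.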
Background: In qHTS, concentration-response curves come from the screen itself.

Test [2] is described as follows: qHTS assay to identify small molecule agonists of the estrogen receptor alpha (ER-alpha) signaling pathway in the presence of an antagonist - cell viability counter screen (AID 1259386).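 Further: series mostly up to about 92 µM; cells exposed to compounds for 22 h at 37 °C before the viability read; nearly all actives have a fitted effect of over 30% in size.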 Summed up: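 VM7Luc4E2, stripped-serum pre-culture 5 d; 24hr plating; +ICI-182,780 10.0nM final; cpds 15 conc, 22hr, 37C/5% CO2; CellTiter-Fluor added at 21hr, fluorescence 1hr later.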

For test [3], the target named is Progesterone receptor (Homo sapiens) (UniProt P06401). Nature of the test: qHTS assay to identify small molecule agonists of the progesterone receptor (PR) signaling pathway (AID 1346784; calls by dose curve; further: nearly all actives have a fitted effect of over 30% in size). The gist of the method:
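Cells (PR-UAS-bla HEK 293T, GripTite) were plated in assay medium containing 2% charcoal-stripped FBS and incubated 6 hr. Test compounds in DMSO were added for 16 hr at 37C. FRET substrate was then loaded for 2 hr at room temperature before fluorescence reading.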

The nature of test [4]: qHTS assay to identify small molecule antagonists of the progesterone receptor (PR) signaling pathway - cell viability counter screen (AID 1346798). Further: nearly all actives have a fitted effect of over 50% in size. Further: potency means the concentration at half of the fitted maximal effect. On activity change, negative = cytotoxicity: series mostly up to about 92 µM. Summed up:
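Counter screen for cytotoxicity: viability of PR-UAS-bla HEK293T cells was measured with CellTiter-Glo luminescence following 16 hr compound exposure in the presence of R5020.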

Test [5] in a line: qHTS assay to identify small molecule agonists of the progesterone receptor (PR) signaling pathway - cell viability counter screen (AID 1346799; calls by dose curve; further: nearly all actives have a fitted effect of over 45% in size). Summed up:
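Cells (PR-UAS-bla HEK293T) are plated at 3,000/well in 2% charcoal-stripped FBS medium, rested 6 hr, dosed and incubated 16 hr at 37C. CellTiter-Glo is then added and luminescence measured after 30 min at room temperature.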

Test [6] can be described thus: qHTS assay to identify small molecule antagonists of the TGF-beta/Smad signaling pathway - cell viability counter screen (AID 1346824). Further: nearly all actives have a fitted effect of over 50% in size. Summed up: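 Cytotoxicity counter-screen run in the same wells as the beta-lactamase Smad reporter read: CellTiter-Glo luminescence after 30 min at room temperature. HEK 293T SBE-bla cells had 5 hr compound exposure at 37 C with TGF-beta1 (0.25 ng/mL stock).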

Test [7] can be described thus: qHTS assay to identify small molecule agonists of the TGF-beta/Smad signaling pathway - cell viability counter screen (AID 1346829). Further: top concentration of the series differs between compounds; nearly all actives have a fitted effect of over 45% in size. Summed up: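 After overnight seating at 37 C and 5% CO2, reporter cells got compounds for 5 hr and FRET substrate for 2 hr; cell viability then came from CellTiter-Glo luminescence.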
A short description of test [8]: qHTS assay to identify small molecule agonists of the TGF-beta/Smad signaling pathway (AID 1346859; active means well fitted activation curve with a large enough effect in the signal ratio in the repeat runs, not every such curve was filed as active; the % refers to the signal ratio; further: series mostly up to about 77 µM). The gist of the method:
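Reporter line: HEK 293T with stably integrated SBE-controlled beta-lactamase. Compound exposure lasts 5 hr at 37 C and 5% CO2; substrate loading follows for 2 hr at room temperature, with emission read at 460 and 530 nm.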

Test [9] has as its target Progesterone receptor (Homo sapiens) (UniProt P06401). Nature of the test: qHTS assay to identify small molecule antagonists of the progesterone receptor (PR) signaling pathway (AID 1346795; active means well fitted inhibition curve with a large enough effect in the signal ratio in the repeat runs, not every such curve was filed as active; the % refers to the signal ratio). Summed up:
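Antagonist mode: compounds tested against 1 nM (final) promegestone stimulation in HEK293T cells expressing PR-UAS-bla reporter, 16 hr at 37C, 5% CO2; beta-lactamase activity detected via B/G FRET substrate after 2 hr at room temperature.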

For test [10], the target named is Thyrotropin-releasing hormone receptor (Homo sapiens) (UniProt P34981). Nature of the test: qHTS assay to identify small molecule antagonists of the thyrotropin-releasing hormone receptor (TRHR) signaling pathway (AID 1346877; active means well fitted inhibition curve with a large enough effect in the repeat runs, not every such curve was filed as active; further: series mostly up to about 51 µM). The gist of the method:
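Intracellular calcium fluorescence, read kinetically every second over 3 min, reports TRH-evoked signalling in HEK293 cells carrying TRHR. Test compounds were added 5 min ahead of a 1 nM TRH challenge.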

SMILES strings stand for the structures. Values without a mark were called inactive. Records with an inconclusive call do not appear. Active and inactive are the calls of the source. Unless noted, the call rests on the fitted dose curve; in most records, active means well fitted curve in the direction sought with a large enough effect in the repeat runs; inconclusive means weak or mixed curves; inactive means no such curve, though single readings can be large; an effect the other way counts as inactive or inconclusive.
On the % scale 0 is the no-effect control and ±100 the full control effect.

Thyrotropin receptor (Homo sapiens), sequence (P16473 whole entry, looked up): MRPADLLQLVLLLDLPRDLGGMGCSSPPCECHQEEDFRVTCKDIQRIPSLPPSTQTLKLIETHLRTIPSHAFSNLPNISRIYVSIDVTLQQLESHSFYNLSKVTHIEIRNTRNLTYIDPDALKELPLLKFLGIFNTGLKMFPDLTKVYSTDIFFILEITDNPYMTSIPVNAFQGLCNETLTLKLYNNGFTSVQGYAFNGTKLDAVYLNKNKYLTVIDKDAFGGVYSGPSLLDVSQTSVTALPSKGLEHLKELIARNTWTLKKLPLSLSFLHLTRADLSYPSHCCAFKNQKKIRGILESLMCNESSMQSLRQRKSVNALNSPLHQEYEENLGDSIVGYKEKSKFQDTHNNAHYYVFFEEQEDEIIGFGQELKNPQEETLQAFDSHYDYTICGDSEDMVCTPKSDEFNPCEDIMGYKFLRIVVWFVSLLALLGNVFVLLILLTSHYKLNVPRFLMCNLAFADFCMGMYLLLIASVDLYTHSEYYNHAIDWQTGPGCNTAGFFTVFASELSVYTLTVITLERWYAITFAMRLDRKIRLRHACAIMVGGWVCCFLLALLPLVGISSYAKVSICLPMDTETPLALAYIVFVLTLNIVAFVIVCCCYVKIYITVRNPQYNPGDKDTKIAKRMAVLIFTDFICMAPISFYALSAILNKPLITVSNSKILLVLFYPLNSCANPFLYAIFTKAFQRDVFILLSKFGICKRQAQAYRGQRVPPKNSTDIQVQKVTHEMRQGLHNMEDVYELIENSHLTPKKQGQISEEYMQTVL
Thyrotropin-releasing hormone receptor (Homo sapiens), sequence (P34981 whole entry, looked up): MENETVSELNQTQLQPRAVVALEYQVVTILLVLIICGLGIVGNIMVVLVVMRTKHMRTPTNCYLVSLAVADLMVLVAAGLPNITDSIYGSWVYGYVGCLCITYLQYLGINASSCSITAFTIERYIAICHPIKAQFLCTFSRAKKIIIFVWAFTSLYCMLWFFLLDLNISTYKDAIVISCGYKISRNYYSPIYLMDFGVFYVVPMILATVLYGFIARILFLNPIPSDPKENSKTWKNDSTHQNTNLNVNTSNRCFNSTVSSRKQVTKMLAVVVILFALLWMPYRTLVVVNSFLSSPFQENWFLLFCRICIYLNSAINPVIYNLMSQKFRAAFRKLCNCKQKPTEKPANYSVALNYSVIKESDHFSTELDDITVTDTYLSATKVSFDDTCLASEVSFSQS
Progesterone receptor (Homo sapiens), sequence (P06401 whole entry, looked up): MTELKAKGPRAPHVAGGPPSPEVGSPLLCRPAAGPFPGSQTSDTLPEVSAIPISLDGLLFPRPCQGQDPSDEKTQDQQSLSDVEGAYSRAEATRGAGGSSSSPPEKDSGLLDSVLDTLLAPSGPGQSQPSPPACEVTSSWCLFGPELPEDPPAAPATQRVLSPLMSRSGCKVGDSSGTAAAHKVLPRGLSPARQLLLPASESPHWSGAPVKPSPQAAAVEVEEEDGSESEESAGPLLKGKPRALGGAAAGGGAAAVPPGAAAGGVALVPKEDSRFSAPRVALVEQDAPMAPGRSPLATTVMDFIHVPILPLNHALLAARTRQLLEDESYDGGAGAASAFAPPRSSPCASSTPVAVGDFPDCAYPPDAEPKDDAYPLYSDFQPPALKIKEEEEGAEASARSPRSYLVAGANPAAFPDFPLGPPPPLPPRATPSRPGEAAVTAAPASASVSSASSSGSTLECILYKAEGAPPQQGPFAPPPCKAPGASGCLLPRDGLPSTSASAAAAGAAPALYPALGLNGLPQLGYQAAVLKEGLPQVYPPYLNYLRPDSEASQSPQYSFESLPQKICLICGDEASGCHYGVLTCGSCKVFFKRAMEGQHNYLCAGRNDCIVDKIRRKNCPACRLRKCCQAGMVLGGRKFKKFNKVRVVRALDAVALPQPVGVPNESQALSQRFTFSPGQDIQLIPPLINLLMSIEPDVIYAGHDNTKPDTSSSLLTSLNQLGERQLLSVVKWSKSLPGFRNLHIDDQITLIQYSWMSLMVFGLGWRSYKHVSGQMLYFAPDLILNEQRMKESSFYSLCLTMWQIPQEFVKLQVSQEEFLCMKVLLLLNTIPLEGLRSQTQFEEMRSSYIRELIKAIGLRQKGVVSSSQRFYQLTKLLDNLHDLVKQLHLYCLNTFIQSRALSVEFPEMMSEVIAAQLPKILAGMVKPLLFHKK

As for `O=C(C(Cl)Cl)N1CCOC12CCCCC2`, the Potency result in [1], in test [2], in test [3], in test [4] and in test [5] was “inactive” throughout. Besides, the compound was classed as inactive in [6], in test [7] and in test [8].

As for `CCCOCCC`, the Potency result in test [1], in test [2], in [3], in [9] and in test [4] was “inactive” throughout. Also, the call in test [7] and in [8] was inactive.

With `Cc1c(-c2ccccc2)oc2c(C(=O)OCCN3CCCCC3)cccc2c1=O`, in [1], the Potency was 23.7 µM (active). Besides, the Potency result in test [2], in test [3], in test [4] and in test [5] was “inactive” throughout.

Regarding `NC(Cc1ccc(F)cc1)C(=O)O` (centres undefined), in test [1], the activity change, negative = inhibition was -1.13% [at 8.39 µM]. In addition, the activity change, negative = cytotoxicity was 2.6% [at 8.39 µM] in test [2], -3.28% [at 8.39 µM] in test [4], 1.93% [at 8.39 µM] in [5] and 4.18% [at 6.97 µM] in test [7]. The activation in test [3] is 0.365% [at 8.39 µM]; in test [8], -0.692% [at 6.97 µM]. The viability change, negative = cytotoxic in test [6] is 18.5% [at 6.97 µM]. The activity, negative = inhibition in test [10] was -1.45% [at 4.65 µM].

In the case of `Cc1nc(-c2ccccn2)ncc1C(=O)Nn1cc(C)c2cc(F)ccc21`, the Potency entry in test [1], in test [2] and in test [3] was “inactive” each time. Moreover, the Potency in test [4] is 30.6 µM (active). In addition, the compound was classed as inactive in test [6], in test [7], in [8] and in test [10].

With `O=C1CCCCCCCCCCC(=O)OCCO1`, the Potency entry in [1], in test [2], in [3], in test [9] and in [5] was “inactive” each time. Further, the compound was called inactive in test [6] and in [7].

For the compound `NNS(=O)(=O)c1ccc(Oc2ccc(S(=O)(=O)NN)cc2)cc1`, the Potency result in test [1], in test [2], in [3], in test [9] and in test [4] was “inactive” throughout. Moreover, the result in test [6] and in test [7] was inactive.

For the compound `CC(C)C(=O)OCC(C)(C)C(O)C(C)C` (centres undefined), the Potency entry in test [1], in test [2], in test [3] and in test [5] was “inactive” each time. The compound was classed as inactive in test [7] and in test [10].

With `CC(C)O`, the Potency entry in test [1], in test [2], in [3] and in [5] was “inactive” in each case. Besides, the compound was classed as inactive in test [7], in [8] and in [10].

`COC(=O)c1ccc(OC)cc1`: the Potency entry in test [1], in test [2], in test [3], in test [9] and in test [5] was “inactive” throughout. The outcome in test [6], in [7], in test [8] and in test [10] was inactive.

For `CC(C)c1ccccc1`, the Potency result in test [1], in [2] and in test [3] was “inactive” throughout. Moreover, the compound was called inactive in test [6], in test [7], in test [8] and in [10].

Turning to `O=C1CCCc2ccccc21`, the Potency result in test [1], in test [2], in test [9], in [4] and in test [5] was “inactive” each time. For the same compound, the compound was classed as inactive in test [6], in [7] and in test [8].

Regarding `CC(C)Nc1nc(N)nc(Cl)n1`, the Potency entry in test [1], in test [2], in [9], in test [4] and in test [5] was “inactive” each time. The compound was classed as inactive in test [6], in [7], in test [8] and in [10].

On to `C=CCCC=C`, for which the Potency entry in [1], in [2], in test [4] and in [5] was “inactive” each time. Besides, the compound was classed as inactive in test [6] and in test [7].

As to `CCCCCCCCCC#N`, the Potency entry in test [1], in test [2] and in [3] was “inactive” throughout. Further, the compound was called inactive in test [7], in [8] and in [10].
